From PubChem
A selection: hits, their analogues and other compounds. The true share with any hit is near 3.5%.
FBW7 act: FBW7 E3 ligase activators, primary screen, biochemical, AlphaScreen, human | actives 0.13% (n = 650,000) | normalized activity (activation), % at 26.1 µM | AID 1259310, 2017 | AlphaScreen FBW7–phospho-cyclin E peptide binding, activator screen; in the data active = normalized activity above about 1.9%;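 also: purified mutant Fbw7 with reduced substrate affinity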
MITF inh: MITF inhibitors, primary screen, biochemical, AlphaScreen, human; Microphthalmia-associated transcription factor (Homo sapiens), O75030; AlphaScreen MITF homodimerization, bead proximity signal; inhibition, % at 2.6 µM; actives 0.91% (n = 650,000); AID 1259374, 2018; in the data active = inhibition above about 50%
TEAD-YAP inh: TEAD-YAP interaction inhibition, primary screen, TEAD-YAP interaction inhibitor project, luminescence, HEK-TIYL cells; TEAD-Gal4/YAP UAS-luciferase luminescence; inhibition, % at 9.12 µM; actives 1.4% (n = 640,000); in the data active = inhibition above about 32%
GPR151 activ: activators of human GPR151, primary screen, cell-based, PathHunter beta-arrestin, luminescence. G-protein coupled receptor 151 (Homo sapiens), Q8TDV0. PathHunter beta-arrestin GPR151 cells. activation, % at 11.2 µM. actives 1% (n = 650,000); in the data active = activation above about 4.9%
Target sequence (Q8TDV0 whole entry, looked up): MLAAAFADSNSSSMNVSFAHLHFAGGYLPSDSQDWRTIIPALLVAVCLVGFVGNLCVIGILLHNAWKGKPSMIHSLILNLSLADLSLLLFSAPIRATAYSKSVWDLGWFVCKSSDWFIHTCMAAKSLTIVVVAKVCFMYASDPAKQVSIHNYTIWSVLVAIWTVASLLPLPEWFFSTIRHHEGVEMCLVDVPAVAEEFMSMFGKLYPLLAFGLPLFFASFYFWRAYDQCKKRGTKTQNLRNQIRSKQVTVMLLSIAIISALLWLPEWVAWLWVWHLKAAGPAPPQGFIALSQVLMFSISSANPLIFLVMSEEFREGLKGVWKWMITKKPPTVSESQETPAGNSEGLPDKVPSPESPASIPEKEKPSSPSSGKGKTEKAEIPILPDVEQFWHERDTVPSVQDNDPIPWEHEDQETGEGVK
GPR151 confirm: GPR151 activators, triplicate retest, confirmation, cell-based, PathHunter beta-arrestin, luminescence; shares compounds with GPR151 activ; GPR151 PathHunter beta-arrestin cells, 90 min; % of EA-reagent control over plate median; activation, % at 11.2 µM; 6,700 tested, under 10 active; AID 1508609, 2020;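 active = mean percent activation across replicates above the confirmation screen cutoff of 4.91%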
GPR119 counter: GPR119 activators in beta-arrestin cells, counter-screen for GPR151 activator project, cell-based, PathHunter beta-arrestin, luminescence, triplicate; activation, % at 11.2 µM; actives 0.3% (n = 6,700); AID 1508611, 2020; shares compounds with GPR151 activ; 90 min; 0 = compound-well median, 100 = enzyme-acceptor control;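 active = mean percent activation in the counterscreen above 29.09%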;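 also: counterscreen on off-target GPR119 to flag nonselective hits from the GPR151 activator screen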
Each line names hits and unclear results; the compound was inactive in the other large screens (follow-up assays come after a bar, where shown); ! = repeats disagree.

CN(C)S(=O)(=O)c1ccc(/C(O)=C2/C(=O)C(=O)N(CCCN3CCOCC3)C2c2cccc(Cl)c2)cc1 (stereo unspecified)	none
Cc1ccc(C)c(-n2c(C)cc(/C=C3/C(=N)N4C=CSC4=NC3=O)c2C)c1	none
COc1cc(CN2CCN(Cc3cc(OC)c(OC)c(OC)c3)CC2)cc(OC)c1OC	none
CC1(C)Cc2c(sc(NC(=O)c3ccccc3)c2C(N)=S)CO1	none
CCOc1cc(C=C(C#N)C#N)ccc1OC(=O)c1cccs1	GPR151 activ 12 | GPR151 confirm inactive | GPR119 counter inactive
COC(=O)C1=C(C)N(C)C(=O)NC1c1ccc(Br)cc1 (stereo unspecified)	GPR151 activ 5.2 | GPR151 confirm inactive | GPR119 counter inactive
COc1ccc(C(=O)Oc2ccc(/C=C/c3ccncc3)cc2)cc1OC	TEAD-YAP inh 57.2, GPR151 activ 5.2 | GPR151 confirm inactive | GPR119 counter inactive
COc1ccc(CNC2CCN(c3ccc(NC(=O)C4CCCC4)cc3)CC2)cc1OC	none
COc1ccc(C(=O)Nc2nc3c(s2)CN(Cc2ccccc2)CC3)cc1OC	none
CC(C)Cn1c(C2COc3ccccc3O2)nc2ncc(-c3ccncc3)cc21 (stereo unspecified)	none
COc1ccc(Br)cc1C1=N/C(=C\c2cccc(OC)c2OC)C(=O)O1	GPR151 activ 6.8 | GPR151 confirm inactive | GPR119 counter inactive
Cn1cccc1CC(=O)N/N=C\c1ccc(Br)cc1	none
CS(=O)(=O)N(CC(=O)NC1CC2CCC1C2)c1ccc(F)c(Cl)c1 (stereo unspecified)	GPR151 activ 7.8 | GPR151 confirm inactive | GPR119 counter inactive
CC(C)c1ccc(NC(=O)c2ccc(N)cc2)c(N)c1	GPR151 activ 5.8 | GPR151 confirm inactive | GPR119 counter inactive
O=C(Cn1c(=O)oc2cc(S(=O)(=O)N3CCc4ccccc43)ccc21)NC1CCCC1	GPR151 activ 7.5 | GPR151 confirm inactive | GPR119 counter inactive
O=C1N[C@H](CO)C(=O)N2C[C@@H](NCc3nc(-c4ccc(F)cc4)cs3)C[C@@H]12	GPR151 activ 7.7 | GPR151 confirm inactive | GPR119 counter inactive
CCc1nc(SCc2cccnc2)c2c(=O)n(C)c(=O)n(C)c2n1	GPR151 activ 8.2 | GPR151 confirm inactive | GPR119 counter inactive
CN1CCC(CNS(=O)(=O)CCc2ccccc2)CC1	GPR151 activ 5.7 | GPR151 confirm inactive | GPR119 counter inactive
O=C(O)C1Nc2ccc3ccccc3c2C2C=CCC12 (stereo unspecified)	none
CC(=O)c1cccc(S(=O)(=O)NCC(c2ccco2)N2CCCCC2)c1 (stereo unspecified)	GPR151 activ 7.0 | GPR151 confirm inactive | GPR119 counter inactive
Oc1ccc(Cl)cc1/C=N\Nc1nncc(-c2ccccc2)n1	GPR151 activ 7.4 | GPR151 confirm inactive | GPR119 counter inactive
O=C1CCCN1CCCNc1nc(NCc2ccc3c(c2)OCO3)nc2nc[nH]c12	none
COC(=O)C1=C(C(=O)OC)[C@@H]2N(Cc3ccccc3)c3ccccc3[C@@]23C[C@@H](CO)N=C3N1	GPR151 activ 6.8 (no result: TEAD-YAP inh) | GPR151 confirm inactive | GPR119 counter inactive
Cc1c(Cc2ccc3c(c2)OCO3)sc(NC(=O)c2ccc([N+](=O)[O-])o2)c1C#N	none
COc1ccc(CNc2nc3nc(C)c(C)c(=O)n3[nH]2)cc1	GPR151 activ 5.5 | GPR151 confirm inactive | GPR119 counter inactive
CCCc1ccc(OCCCC(=O)Nc2nnc(COC)s2)cc1	GPR151 activ 6.9 | GPR151 confirm inactive | GPR119 counter inactive
Cc1noc(C)c1-c1nc(NCc2nc3ccccc3[nH]2)c2ncn(-c3ccsc3)c2n1	none
Cc1[nH]c2ccccc2c1C(=O)COC(=O)CNC(=O)c1ccco1	none
CCN1C(=O)c2cccc3c(NC(=O)/C=C/c4ccc(Br)o4)ccc1c23	none
S=C(Nc1ccc2c(c1)OCO2)N1CCN(c2ncccn2)CC1	GPR151 activ 6.6 | GPR151 confirm inactive | GPR119 counter inactive
COc1ccc(Cl)cc1C(=O)Nc1ccc(N2CCCCS2(=O)=O)cc1	GPR151 activ 9.0 | GPR151 confirm inactive | GPR119 counter inactive
Cc1cccc(NC(=O)C2CCCN(S(=O)(=O)c3ccc4c(c3)oc(=O)n4C)C2)c1 (stereo unspecified)	none
COc1ccc(C2CC(=O)C3=C(C2)NC(C)=C(C(=O)OC2CCCC2)C3c2ccccc2OC)cc1OC (stereo unspecified)	none
CCC(=O)NC(=S)Nc1cc(Cl)ccc1N1CCN(C(=O)CC)CC1	none
CCOC(=O)c1c(N)sc2c1CCN(C)C2	none
COc1cc(/C=C2/SC(NC(C)=O)=NC2=O)ccc1OCc1ccc(C(=O)O)cc1	none
CC1=C(C#N)C(=O)NC(=O)/C1=C\c1ccc(-c2cccc(C(=O)OC(C)C)c2)o1	GPR151 activ 5.0 | GPR151 confirm inactive | GPR119 counter inactive
O=C(O)CCCC(=O)N1CCC(N2C(=O)Cc3ccccc32)CC1	GPR151 activ 9.2 | GPR151 confirm inactive | GPR119 counter inactive
Cc1cnc(Nc2ccncn2)nc1NCCc1ccc(O)cc1	none
Cc1cc(Cl)ccc1NC(=O)C(=O)N/N=C/c1ccc([N+](=O)[O-])cc1	none
Cc1cc(C)n2c(SCC(=O)NC(=O)NC(C)(C)C)nnc2n1	GPR151 activ 5.5 | GPR151 confirm inactive | GPR119 counter inactive
O=C(CNC(=O)c1cccs1)OCc1c(Cl)cccc1Cl	GPR151 activ 5.4 | GPR151 confirm inactive | GPR119 counter inactive
Cc1nn(-c2ccccn2)c2c1C(=O)CC(C)(C)C2Br (stereo unspecified)	GPR151 activ 5.8 | GPR151 confirm inactive | GPR119 counter inactive
Cc1cc2c(cc1S(=O)(=O)Nc1ncccc1C)OCCN2C	GPR151 activ 6.3 | GPR151 confirm inactive | GPR119 counter inactive
COc1cc(SC)ccc1C(=O)Nc1ccc2c(c1)OC(C)(C)O2	GPR151 activ 5.2 | GPR151 confirm inactive | GPR119 counter inactive
O=C(N[C@H]1C[C@H]2C(=O)N[C@@H](COCc3ccccc3)C(=O)N2C1)OCc1ccccc1	none
COc1ccc(NC(=O)c2cccc(N3C(=O)C4CCCCC4C3=O)c2)c(OC)c1 (stereo unspecified)	none
Cc1ccc(/C=C2/SC(=S)N(CC(=O)Nc3ccccc3O)C2=O)cc1	GPR151 activ 7.3 | GPR151 confirm inactive | GPR119 counter inactive
COc1cc2nc(Nc3cccc(N(C)C)c3)nc(Nc3ccc(N4CCOCC4)cc3)c2cc1OC	none
O=C1c2cccc([N+](=O)[O-])c2C(=O)N1Cc1ccco1	GPR151 activ 5.2 | GPR151 confirm inactive | GPR119 counter inactive
COc1ccc(CCNc2cc(C)nc(Nc3ccc4ncccc4c3)n2)cc1	TEAD-YAP inh 47, GPR151 activ 7.0 | GPR151 confirm inactive | GPR119 counter inactive
CCOc1ccc2nc(SCC(=O)Nc3nccs3)sc2c1	none
O=S1(=O)N=C(N(CCO)/N=C/c2cccc(O)c2O)c2ccccc21	GPR151 activ 5.9 | GPR151 confirm inactive | GPR119 counter inactive
CCc1[nH]n2c(=O)c(C)c(C)nc2c1-c1cccs1	none
